PubChem BioAssay (Tox21)
Results filed as inconclusive are left out. Activity calls are given as the source filed them. The call rests on the fitted dose curve; in most records, active means well fitted activation curve with a large enough effect in the repeat runs; inconclusive means weak or mixed curves; inactive means no such curve, though single readings can be large or run the other way.

Biological target: Nuclear receptor subfamily 1 group I member 2 (Homo sapiens) (UniProt O75469)
Experiment: Human pregnane X receptor (PXR) small molecule agonists, qHTS assay (AID 1346982); further: nearly all actives have a fitted effect of over 35% in size
Details: PXR-Luc HepG2, CYP3A4 luciferase reporter, 24 h; series mostly up to 92.4 µM
How it was run: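 Luminescence (ONE-Glo, 30 min RT) after 24 hr compound exposure of PXR-Luc HepG2 cells; cells rested 5 hr post-plating in 5% charcoal-stripped FBS medium.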
On the % scale 0 is the no-effect control and ±100 the full control effect; potency means the concentration at half of the fitted maximal effect.

Sequence of Nuclear receptor subfamily 1 group I member 2 (Homo sapiens) (O75469 whole entry, looked up): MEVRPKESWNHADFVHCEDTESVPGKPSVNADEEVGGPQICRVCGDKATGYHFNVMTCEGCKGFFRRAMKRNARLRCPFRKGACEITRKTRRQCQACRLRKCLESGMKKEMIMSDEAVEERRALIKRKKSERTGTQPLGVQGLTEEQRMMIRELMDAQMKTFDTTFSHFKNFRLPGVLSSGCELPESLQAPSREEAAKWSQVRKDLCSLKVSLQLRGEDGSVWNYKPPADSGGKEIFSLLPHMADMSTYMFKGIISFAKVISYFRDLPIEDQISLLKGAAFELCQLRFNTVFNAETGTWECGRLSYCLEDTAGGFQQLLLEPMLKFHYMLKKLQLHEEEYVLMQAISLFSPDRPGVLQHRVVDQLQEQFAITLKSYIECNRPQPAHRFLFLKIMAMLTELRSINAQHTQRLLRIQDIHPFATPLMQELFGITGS

Row | Structure (SMILES) | Potency
1 | Clc1nc(C(Cl)(Cl)Cl)c(Cl)c(Cl)c1Cl | inactive
2 | CCOc1ccc([N+](=O)[O-])cc1 | inactive
3 | c1ccc2cc3c4ccccc4c4ccccc4c3cc2c1 | 4.88 µM (active)
4 | C=C1C(CCl)(CCl)C2(Cl)C(Cl)C(Cl)C1(Cl)C2(Cl)Cl (stereo unspecified) | 8.53 µM (active)
5 | O=C(Nc1ccccc1)c1cc(Cl)ccc1O | 15.4 µM (active)
6 | CC(Cc1ccc(O)c(O)c1)C(C)Cc1ccc(O)c(O)c1 (stereo unspecified) | 21.7 µM (active)
7 | NCc1cccc(C2CCN(C(=O)c3ccc(C#Cc4ccccc4F)o3)CC2)c1 | inactive
8 | CCCCCCCCCCCCCCCCCCNC(=O)OC1CCN(C(=O)OC[C@H](COC(=O)N(Cc2cccc[n+]2CC)C(=O)c2ccccc2OC)OC)CC1 | inactive
9 | c1ccc(-c2ccc(C(c3ccccc3)n3ccnc3)cc2)cc1 (stereo unspecified) | 23.7 µM (active)
10 | CC(C)(c1ccc(Oc2ccc(N)cc2)cc1)c1ccc(Oc2ccc(N)cc2)cc1 | 61.1 µM (active)
11 | CCCCCCCC/C=C\CCCCCCCC(=O)N(CCO)CCO | 60.9 µM (active)
12 | O=[N+]([O-])c1ccc(O)c2ncccc12 | 29.8 µM (active)
13 | c1ccc2c(c1)-c1ccc3ccc4cccc5cc-2c1c3c45 | inactive
14 | O=C1CCC/C=C\CCCCCCCCCC1 | 30.6 µM (active)
15 | O=S(=O)(c1ccc(OCc2ccccc2)cc1)c1ccccc1O | 61.1 µM (active)
16 | O[Si](c1ccccc1)(c1ccccc1)c1ccccc1 | 27.3 µM (active)

Biological target: Nuclear receptor subfamily 1 group I member 2 (Rattus norvegicus) (UniProt Q9R1A7)
Experiment: Rat pregnane X receptor (rPXR) activation by small molecules, qHTS assay (AID 1346983); further: nearly all actives have a fitted effect of over 20% in size
Details: rPXR luciferase reporter cells, One-Glo luminescence, 24 h; max activation: active compounds read high
How it was run: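 Cell-based rPXR activation assay: rPXR cells, 2,000 per well, rested 5hr at 37 C, then exposed to compounds in DMSO for 24 hr at 37 C. Luciferase activity read by One-Glo luminescence after 30 min at room temperature.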

Sequence of Nuclear receptor subfamily 1 group I member 2 (Rattus norvegicus) (Q9R1A7 whole entry, looked up): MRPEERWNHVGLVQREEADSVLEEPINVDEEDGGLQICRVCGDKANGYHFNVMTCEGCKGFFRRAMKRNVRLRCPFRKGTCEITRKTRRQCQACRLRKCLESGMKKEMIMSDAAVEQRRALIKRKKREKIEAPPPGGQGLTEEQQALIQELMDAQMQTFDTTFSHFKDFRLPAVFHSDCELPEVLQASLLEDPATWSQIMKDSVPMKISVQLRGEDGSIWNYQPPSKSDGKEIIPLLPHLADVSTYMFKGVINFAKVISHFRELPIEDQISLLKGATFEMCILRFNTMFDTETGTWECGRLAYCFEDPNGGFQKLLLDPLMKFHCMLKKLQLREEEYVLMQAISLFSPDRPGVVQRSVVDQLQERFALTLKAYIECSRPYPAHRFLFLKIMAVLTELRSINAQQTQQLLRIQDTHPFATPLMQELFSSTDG

Row | Structure (SMILES) | max activation | Potency
17 | CN(Cc1ccccc1)Cc1ccccc1 | -2.9% (inactive) | –
18 | CC(=O)OCC(=O)[C@@]1(O)CC[C@H]2[C@@H]3C[C@H](C)C4=CC(=O)C=C[C@]4(C)[C@H]3[C@@H](O)C[C@@]21C | – | 7.94 µM (active)
19 | O=S(=O)(O)O | 0.359% (inactive) | –
20 | C=C1C(CCl)(CCl)C2(Cl)C(Cl)C(Cl)C1(Cl)C2(Cl)Cl (stereo unspecified) | – | 11.2 µM (active)
21 | CCCCCCCCCCCCCCCCCC(=O)O | -4.34% (inactive) | –
22 | O=C1CCC(c2ccccc2)(C2CCN(Cc3ccccc3)CC2)C(=O)N1 (stereo unspecified) | 4.99% (inactive) | –
23 | CN1[C@@H](CC(=O)c2ccccc2)CCC[C@H]1C[C@H](O)c1ccccc1 | 4.75% (inactive) | –
24 | CCCCCCCCCCCCOS(=O)(=O)O | -3.52% (inactive) | –
25 | CCN(CC)C(=S)S | -4.17% (inactive) | –
26 | CCCCCCCCCCCCCCCC[n+]1ccccc1 | -15.5% (inactive) | –
27 | O=C(O)c1ccccc1O | -4.21% (inactive) | –
28 | Cc1ncc(C[n+]2csc(CCO)c2C)c(N)n1 | -0.76% (inactive) | –
29 | CCOC(=O)[C@H](CCc1ccccc1)N[C@@H](C)C(=O)N1[C@H](C(=O)O)C[C@H]2CCCC[C@@H]21 | -1.14% (inactive) | –
30 | O=P(O)(O)CP(=O)(O)O | -0.378% (inactive) | –
31 | CCC(=O)OC(OP(=O)(CCCCc1ccccc1)CC(=O)N1C[C@H](C2CCCCC2)C[C@H]1C(=O)O)C(C)C (stereo partly specified) | -3.49% (inactive) | –
32 | CCN1\C(=C/C=C/C=C/c2sc3ccccc3[n+]2CC)Sc2ccccc21 | -28.2% (inactive) | –
33 | O=[N+]([O-])c1ccc(O)c2ncccc12 | -6.55% (inactive) | –
34 | O=C(O)c1ccccn1 | -2.98% (inactive) | –
35 | CC[N+](CC)(CC)CCC(O)(c1ccccc1)C1CCCCC1 (stereo unspecified) | -2.27% (inactive) | –
36 | CC1CCCC(C)N1NC(=O)c1ccc(Cl)c(S(N)(=O)=O)c1 (stereo unspecified) | -4.09% (inactive) | –
37 | CC[C@H]1OC(=O)C[C@@H](O)[C@H](C)[C@@H](O[C@@H]2O[C@H](C)[C@@H](O)[C@H](N(C)C)[C@H]2O)[C@@H](CCN2C[C@H](C)C[C@H](C)C2)C[C@@H](C)C(=O)/C=C/C(C)=C/[C@@H]1CO[C@@H]1O[C@H](C)[C@@H](O)[C@@H](OC)[C@H]1OC | -0.718% (inactive) | –
38 | COc1cc(NS(C)(=O)=O)ccc1Nc1c2ccccc2nc2ccccc12 | -19% (inactive) | –
39 | O.O.O.O.O.O.O.O=S(=O)([O-])[O-].[Co+2] | -2.66% (inactive) | –
40 | CC(C)(C)c1ccc2c(S(=O)(=O)O)c(C(C)(C)C)ccc2c1 | -3.68% (inactive) | –
41 | CNCCC=C1c2ccccc2CCc2ccccc21 | -3.34% (inactive) | –

Biological target: Nuclear receptor subfamily 1 group I member 2 (Homo sapiens) (UniProt O75469)
Experiment: CYP3A4 induction through human pregnane X receptor (PXR) by small molecules, qHTS assay (AID 1346984); further: nearly all actives have a fitted effect of over 40% in size
Details: DPX-2 HepG2 PXR, CYP3A4-luciferin luminescence, 24 h; series mostly up to 46.1 µM
How it was run: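 DPX-2 reporter cells; 24h cpd, 37C; Luciferin-IPA 3uM final x3h; One-Glo 30 min RT; lumi read.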

Row | Structure (SMILES) | Potency
42 | CN(Cc1ccccc1)Cc1ccccc1 | inactive
43 | CC(=O)OCC(=O)[C@@]1(O)CC[C@H]2[C@@H]3C[C@H](C)C4=CC(=O)C=C[C@]4(C)[C@H]3[C@@H](O)C[C@@]21C | inactive
44 | C=C1C(CCl)(CCl)C2(Cl)C(Cl)C(Cl)C1(Cl)C2(Cl)Cl (stereo unspecified) | inactive
45 | O=C1CCC(c2ccccc2)(C2CCN(Cc3ccccc3)CC2)C(=O)N1 (stereo unspecified) | 14.1 µM (active)
46 | CN1[C@@H](CC(=O)c2ccccc2)CCC[C@H]1C[C@H](O)c1ccccc1 | inactive
47 | CCOC(=O)[C@H](CCc1ccccc1)N[C@@H](C)C(=O)N1[C@H](C(=O)O)C[C@H]2CCCC[C@@H]21 | inactive
48 | O=P(O)(O)CP(=O)(O)O | inactive
49 | CCC(=O)OC(OP(=O)(CCCCc1ccccc1)CC(=O)N1C[C@H](C2CCCCC2)C[C@H]1C(=O)O)C(C)C (stereo partly specified) | inactive
50 | CCN1\C(=C/C=C/C=C/c2sc3ccccc3[n+]2CC)Sc2ccccc21 | inactive
51 | O=[N+]([O-])c1ccc(O)c2ncccc12 | inactive
52 | CC[N+](CC)(CC)CCC(O)(c1ccccc1)C1CCCCC1 (stereo unspecified) | inactive
53 | CC1CCCC(C)N1NC(=O)c1ccc(Cl)c(S(N)(=O)=O)c1 (stereo unspecified) | inactive
54 | CC[C@H]1OC(=O)C[C@@H](O)[C@H](C)[C@@H](O[C@@H]2O[C@H](C)[C@@H](O)[C@H](N(C)C)[C@H]2O)[C@@H](CCN2C[C@H](C)C[C@H](C)C2)C[C@@H](C)C(=O)/C=C/C(C)=C/[C@@H]1CO[C@@H]1O[C@H](C)[C@@H](O)[C@@H](OC)[C@H]1OC | inactive
55 | COc1cc(NS(C)(=O)=O)ccc1Nc1c2ccccc2nc2ccccc12 | inactive
56 | CNCCC=C1c2ccccc2CCc2ccccc21 | 7.08 µM (active)
